Experimental data as given in PubChem BioAssay AID1159580 (chemical genetic matrix, 2015).
The whole screen tested about 5,500 compounds, of which about 2,000 (36%) were called active. Not shown: some 18% with an inconclusive outcome. Cut-off read from the data, not from the text of the source: active = normalized growth mostly below about 0.91 (no sharp cut-off); inconclusive = no clear call, values can overlap the other calls; inactive = mostly above about 0.92. Some of the results follow.

Experiment: chemical genetic growth profiling, strain panel (AID 1159580);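 note: tested at 20 µM; growth read once vehicle control cultures reached saturation at 30 °C; 1 = growth at the plate median or of vehicle wells; lower values mean less growth of the strain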
Settings: S. cerevisiae deletion strains, growth OD

Measured: normalized growth

COC(=O)C(N)Cc1ccc(Cl)cc1 (stereo not given)
inactive: locus YAL040C, strain CLN3, hits give low values 0.998 | locus YCL061C, strain MRC1 (second series), hits give low values 0.993 | locus YDR363W, strain ESC2, hits give low values 0.976 | locus YER002W, strain NOP16, hits give low values 0.988 | locus YGR229C, strain SMI1, hits give low values 0.99 | locus YNL153C, strain GIM3, hits give low values 1.01 | locus YNL175C, strain NOP13, hits give low values 0.965 | locus YNL197C, strain WHI3, hits give low values 0.965 | locus YNL224C, strain SQS1, hits give low values 0.984 | locus YOR083W, strain WHI5 (second series), hits give low values 0.91
